From PubChem BioAssay
Only some compounds are listed: those with a hit (about 14% of all), similar ones and a draw of the others.
Lassa entry inh – blocks Lassa virus binding to or entry into cells; actives 1.2% (n = 300,000); Potency, µM (series often up to 37.9 µM), without a hit: at the highest dose activity change, negative = inhibition, actives largely listed as inhibitors; AID 540256; Lassa virus pseudotype entry inhibition, cell reporter; calls by dose curve; tested in HEK293 cells; note: potency is the fitted concentration of half-maximal effect; nearly all actives have a fitted effect of over 50% in size
Pf growth 48h – inhibits P. falciparum growth in the first generation, 48 h; P. falciparum luciferase growth in erythrocytes, 48 h; Potency, µM (titrated, usually from 28.7 µM), inactives show at the highest dose activity change, negative = inhibition, usual class: inhibitors; actives 5.9% (n = 310,000); AID 504832; note: potency is the fitted concentration of half-maximal effect
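Compounds are pin-transferred into medium, infected erythrocytes (2% hematocrit, 0.1% parasitemia final) are added, and plates sit one parasite generation at 37 C in 5% CO2. Detection reagent is then added and luminescence measured.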
Marburg entry inh – Marburg virus entry inhibition; Marburg virus pseudotyped entry inhibition, cell reporter; Potency, µM (doses to about 37.8 µM), without a hit: at the highest dose activity change, negative = inhibition, hits mostly inhibitors; actives 1.8% (n = 300,000); calls by dose curve; tested in HEK293 cells; note: potency is the fitted concentration of half-maximal effect
Pf growth 96h – P. falciparum growth inhibition at 96 hour, primary screen for plastid delayed-death inhibitors; P. falciparum luciferase reporter growth, 96 h; Potency, µM (titrated, usually from 28.7 µM), inactives show at the highest dose activity change, negative = inhibition, hits mostly inhibitors; actives 6.9% (n = 320,000); note: potency is the fitted concentration of half-maximal effect
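Compounds incubated with erythrocytes infected by luciferase-expressing P. falciparum (2% hematocrit, 0.05% parasitemia final) for 96 hours, 37 C in 5% CO2. Growth inhibition scored as decreased luciferase luminescence.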
HCMV inh – inhibitors of human cytomegalovirus. HFF cells, HCMV-luciferase reporter, 72 h; stronger effect = lower value. activity change, negative = inhibition, % at 57.5 µM. actives 4.5% (n = 410,000). AID 1259415; in the data active = activity change below about -60%; inconclusive = no clear call, values can overlap the other calls; inactive = above about -39%
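After 16 h attachment at 37C, HFF cells received test compound and HCMV-luciferase (1 PFU/cell); reporter luminescence read 72 h later, data normalized against buffer-only and known inhibitor Salinomycin.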
HCV inh – blocks hepatitis C virus | Huh7.5.1 HCVcc-Cre infection, luciferase reporter, 44 h | Potency, µM (highest dose often 41.8 µM), inactives show top-dose activity change, negative = inhibition, usual class: inhibitors | actives 3.4% (n = 340,000) | AID 651820; note: potency is the fitted concentration of half-maximal effect
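HCVcc-Cre virus at an moi near 0.5 was added right after compound to cells cultured 4 h from seeding (1,000 cells/well). Luciferase activity was determined 44 h later, 15 min after substrate addition at RT.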
* marks the source's active call; other numbers are inactive results; u = inconclusive; x = not tested or not shown; [ ] = another dose, or the depositor's remark. Unless noted, calls come from the whole dose curve; as a rule, active = well fitted inhibition curve with a large enough effect; inconclusive = small, poorly fitted or top-dose-only effect, or another doubt; inactive = no such curve, though single readings can be large or run the other way. % is set by controls: 0 for no effect and ±100 for the full control effect.

SMILES	Lassa entry inh	Pf growth 48h	Marburg entry inh	Pf growth 96h	HCMV inh	HCV inh
Cc1cn([C@H]2C[C@H](O)[C@@H](CNC(=O)CNC(=O)CN)O2)c(=O)[nH]c1=O	x	x	x	x	-10	x
CCC(=O)Nc1cccc(-n2nnnc2SCC(=O)c2ccc(C)c(C)c2)c1	u	9%	u	10%	-7	11µM*
O=C(Nc1cccnc1Cl)c1ccc2c(Cl)c3c(nc2c1)CCC3	u	241%	u	-9%	2	-4%
COc1ccc(-c2cc3nc(C)c(CCC(=O)N4CCN(c5ccccc5F)CC4)c(C)n3n2)c(OC)c1	10%[46.1 µM]	x	6%[46.1 µM]	x	-4	x
COCCNC(=O)C(=O)Nc1cc2c3c(c1)C(C)C(=O)N3CCC2 (stereo not drawn)	x	34%	x	104%	60	14%
Cc1ccc(S(=O)(=O)N(C)C)cc1NC(=O)C1CCCN(C(=O)c2ccc(Cl)cc2)C1 (stereo not drawn)	u	7.4µM*	u	4.7µM*	u	u
COCCNc1nc(NCCN2CCNC2=O)c2sc(-c3ccccc3)cc2n1	x	x	x	x	32	x
CCOP(=O)(Nc1ccc2c(c1)C(=NNC(N)=S)c1ccccc1-2)OCC	-20%	x	u	x	30	11µM*
O=C(O)Cc1ccc(NS(=O)(=O)c2ccc3c(c2)OCCO3)cc1	x	x	x	x	-30	x
CCn1c(SCc2ccccc2)nnc1-c1cccs1	7%	9.3µM*	11%	u	-24	2%
Cc1ccc(C)c(NC(=O)Cn2c(=O)n(CCCS(=O)(=O)C3CCCCC3)c(=O)c3ccccc32)c1	10%[46.1 µM]	x	3%[46.1 µM]	x	-16	x
Cc1cc(SC(C)C(=O)Nc2c(C)n(C)n(-c3ccccc3)c2=O)nc2ccccc12 (stereo not drawn)	-2%	u	-10%	u	12	-12%
Cc1ccc(C)c(N2CCN(C(=O)c3cc4c(C)nc5ccccc5c4o3)CC2)c1	x	u	x	18%	u	u
COc1cccc(NC(=O)Nc2cccn(Cc3ccc(C)cc3)c2=O)c1	u	u	u	4%	u	11µM*
COc1ccc(-n2ncc3c2ncn2nc(-c4ccc(OC)c(OC)c4)nc32)cc1	5%[46.1 µM]	x	23%[46.1 µM]	x	-23	x
COc1ccc(Cn2c(-c3ccc(OC)cc3)nc3ccccc32)cc1	3%	u	17%	21%	-5	u
CC1(C)CC(=O)C(C=NCCN2CCN(C3CC(=O)N(c4ccc(Br)cc4)C3=O)CC2)=C(O)C1 (stereo not drawn)	-4%	31%	1%[46.1 µM]	13µM*	-13	29%
CCCn1c(=N)n(CC(O)COc2ccc(C)cc2)c2ccccc21 (stereo not drawn)	u	2.1µM*	u	5.2µM*	-6	u
O=C(/C=C/c1ccc(Cl)cc1Cl)Nc1cccc(S(=O)(=O)NC2=NCCCCC2)c1	-20%	24%	2%	47%	23	u
COc1cccc(C(=O)N(Cc2cc3cc(C)ccc3[nH]c2=O)CC2CCCO2)c1 (stereo not drawn)	-7%	9.3µM*	-1%	x	-9	-5%
CCSc1nc(-c2ccc(OC)cc2)nc2c1Cc1c(CO)cnc(C)c1O2	-6%[46.1 µM]	x	x	x	u	x
COc1ccccc1-c1noc2c1C(=O)N(Cc1cn(C3CCCC3)nn1)CC2	x	x	x	x	24	x
COc1cccc(C(=O)CSc2nnc(COc3cccc4cccnc34)o2)c1	-8%	u	-2%	3%	0	u
CNc1cccnc1C=NNC(N)=S	0.63µM*	x	1.3µM*	x	-99*	3.5µM*
CC1=C(c2ccc(C)c(C)c2)S(=O)(=O)N=C1N1CCC(C(=O)NC(C)c2ccccc2)CC1 (stereo not drawn)	-19%[46.1 µM]	x	x	x	-7	x
SMILES	Lassa entry inh	Pf growth 48h	Marburg entry inh	Pf growth 96h	HCMV inh	HCV inh
Cn1c(=O)c2ncn(CC(=O)Nc3cccc(-c4nc5ccccc5s4)c3)c2n(C)c1=O	u	171%	u	31%	11	10µM*
CC1(C)CC(=O)/C(=C\c2cccc([N+](=O)[O-])c2)C(C)(C)N1	u	u	u	u	-86*	10%
O=C(/C=C/c1ccc(S(=O)(=O)N2CCOCC2)cc1)NCCc1ccc(C(F)(F)F)cc1	x	12µM*	x	6.6µM*	-15	u
Cc1cc(C)n2nc(C(=O)N3CCOCC3)nc2n1	6%	54%	6%	u	13	7%
Cn1c(=N)n(CC(O)c2cccc3ccccc23)c2ccccc21 (stereo not drawn)	u	x	u	x	34	11µM*
CCCSc1ncc(Cl)c(C(=O)Nc2ccc(OC)cc2OC)n1	2%[46.1 µM]	x	-19%[46.1 µM]	x	-25	x
CCOC(=O)CSc1nc2ccc(NC(=O)c3ccc(Cl)cc3)cc2s1	19%[46.1 µM]	x	10%[46.1 µM]	x	33	x
CN1/C(=C\C(=S)NC(=O)c2cccc(Br)c2)C(C)(C)c2ccccc21	-1%	u	u	12µM*	-96*	11µM*
Cc1ccc(OCC(=O)Nc2cccc(-c3nc4ccccc4s3)c2)cc1	13%[46.1 µM]	x	27%[46.1 µM]	x	64	x
CC1(C(=O)NS(=O)(=O)Cc2cccc(Cl)c2)CCN1C(=O)Cc1cccs1 (stereo not drawn)	x	x	x	x	-8	x
COc1cc(NC(=O)Cc2nn(C)c(=O)c3ccccc23)cc(OC)c1	-19%	u	u	207%	-88*	10µM*
COc1ccc(C(C(=O)NC2CCCC2)N(C(=O)c2snc(-c3ccc(F)cc3)c2N)c2cccc(F)c2)cc1 (stereo not drawn)	-11%	u	-1%	0%	-39	10µM*
COc1cc2nc(=S)n(CCCN3CCOCC3)c(N)c2cc1OC	10%	316%	u	-10%	x	18%
CCn1cnc2sc(C(=O)N(Cc3ccc(N(C)C)cc3)Cc3ccco3)c(C)c2c1=O	u	u	5µM*	24%	-18	-6%
CCc1ccc(NC(=O)c2ccc3c(=O)n4c(nc3c2)CCCCC4)cc1	x	u	x	-21%	-38	10µM*
CCOc1ccc(-c2nnc(SCC(=O)Nc3cccc(OC)c3)nc2-c2ccc(OCC)cc2)cc1	u	x	x	x	1	x
COc1ccc(/C=N/NC(=O)Cc2ccc(Cl)cc2)cc1OC	-5%	2%	u	u	33	-14%
O=C(CC(c1ccccc1)c1ccccc1O)N1CCCCC1 (stereo not drawn)	x	-19%	x	u	-82*	0%
Cc1ccc(C)c(CN2C(=O)c3ccccc3S(=O)(=O)c3ccc(C(=O)N4CCOCC4)cc32)c1	-12%[46.1 µM]	x	7%[46.1 µM]	x	u	x
Cc1cc(S(=O)(=O)N2CCOCC2)ccc1OCC(=O)Nc1ccccc1F	-11%	31%	-4%[46.1 µM]	-10%	-32	0%
Fc1ccc(C(OCCN2CCN(CCCc3ccccc3)CC2)c2ccc(F)cc2)cc1	3.7µM*	12µM*	7.1µM*	-101%	-99*	x
CCOc1cc(/C=C2\CN(C)C/C(=C\c3ccc(O)c(OCC)c3)C2=O)ccc1O	u	2%[0.00184 µM]	u	u	-100*	22µM*
COc1ccc(-n2c(=O)c3c4c(sc3n(C)c2=O)CN(C(C)=O)CC4)cc1	x	x	-14%[46.1 µM]	x	-6	x
Cc1ccc(CNC(=O)CCn2cc(-c3ccc(C)cc3)nc2-c2ccncc2)cc1	x	u	x	9.3µM*	-10	-8%
